HTR5A inv ag = HTR5A inverse agonists in luminescence cell assay, primary screen, counter-screen for OPRM1-OPRD1 heterodimer inverse agonist project, full-deck HTS. HTR5A cell line, inverse agonism. inhibition, % at 9.3 µM. 0.083% of 340,000 active. AID 504634, 2011; in the data active = inhibition mostly above about 23%, no sharp cut-off; inactive = mostly below about 18%
MOR-DOR ag-1 = agonists of OPRM1-OPRD1 heterodimerization, primary screen, cell-based, luminescence; Mu-type opioid receptor (Homo sapiens) + Delta-type opioid receptor (Homo sapiens), …; cells; activation, % at 9.3 µM; 0.3% of 340,000 active
HTR5A ag ctr = HTR5A agonists in luminescence cell assay, primary screen, counter-screen for OPRM1-OPRD1 heterodimer agonist project, full-deck HTS; 5-hydroxytryptamine receptor 5A (Homo sapiens), P47898; cell-based; 0.61% of 340,000 active; activation, % at 9.3 µM; in the data active = activation mostly above about 9.5%, no sharp cut-off; inactive = mostly below about 7.6%
HTR2A ag = mouse Htr2a agonists via beta-arrestin recruitment, primary screen, cell-based, luminescence. 5-hydroxytryptamine receptor 2A (Mus musculus), P35363. 0.66% of 360,000 active. activation, % at 7.6 µM. CHO-K1 mHTR2A beta-arrestin complementation; percent of 30 µM serotonin response. AID 624169, 2012;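 active = activation above a run cutoff, the mean activation of all tested compounds plus 3 SD, cut at about 14% in these data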
Target sequence (P35363 whole entry, looked up): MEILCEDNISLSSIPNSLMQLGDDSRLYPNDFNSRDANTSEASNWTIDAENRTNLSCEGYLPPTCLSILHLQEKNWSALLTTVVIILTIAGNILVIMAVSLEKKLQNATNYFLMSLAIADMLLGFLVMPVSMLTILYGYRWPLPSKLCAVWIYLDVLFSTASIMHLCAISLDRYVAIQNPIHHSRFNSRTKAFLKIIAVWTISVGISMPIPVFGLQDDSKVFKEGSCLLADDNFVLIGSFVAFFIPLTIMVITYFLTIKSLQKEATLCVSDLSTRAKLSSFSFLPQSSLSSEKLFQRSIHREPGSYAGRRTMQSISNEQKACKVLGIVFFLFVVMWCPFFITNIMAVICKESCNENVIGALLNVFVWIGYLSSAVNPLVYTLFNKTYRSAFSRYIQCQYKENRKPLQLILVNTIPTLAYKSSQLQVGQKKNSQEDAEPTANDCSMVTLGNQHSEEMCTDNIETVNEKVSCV
OPRM1-OPRD1 inv = inverse agonists of MOR-DOR heterodimerization, primary screen, cell-based, luminescence; cell-based MOR-DOR heterodimer luminescence, inverse agonism; AID 504357, 2011; 0.21% of 340,000 active; inhibition, % at 9.3 µM; in the data active = inhibition above about 22%, passing the limit was not always enough
MOR-DOR ag-2 = OPRM1-OPRD1 heterodimerization promoters, counter-screen for HTR5A agonist project, cell-based, luminescence. shares compounds with HTR5A ag ctr. U2OS counter-screen cells, complementation luminescence, 3 h. activation, % at 9.3 µM. 13% of 800 active
HTR5A ag confirm = HTR5A agonists, retest of hits, confirmation, cell-based, luminescence; activation, % at 9.3 µM; 17% of 800 active; AID 504915, 2011; shares compounds with HTR5A ag ctr; HTR5A agonist cell assay; in the data active = activation above about 17%
Large screens that a line does not name were inactive (follow-up assays come after a bar, where shown). Rows were chosen to be rich in hits. Some 1.6% of all compounds tested hit in one or more screens of this group. Rule as the data show it, unless noted: active = activation above about 18%; inactive = the rest.

CCc1nc2c(OCc3ccc(Cl)cc3Cl)cccn2c1N(C)C(C)=O	none (no result: HTR5A inv ag, MOR-DOR ag-1, HTR5A ag ctr, OPRM1-OPRD1 inv)
Cc1cc(NC(=O)COc2ccccc2)n(-c2ccccc2)n1	none
Cc1cc(C(=O)NNC(=O)Nc2ccc(Cl)cc2)no1	none (no result: HTR5A inv ag, MOR-DOR ag-1, HTR5A ag ctr, OPRM1-OPRD1 inv)
Cc1cccc(N(C(=O)Cc2cccs2)C(C(=O)NC2CCCC2)c2ccncc2)c1 (stereo not drawn)	none
O=S1(=O)CCN2N=C(C34CC5CC(CC(C5)C3)C4)SC2=N1	HTR5A ag ctr 17.9 | MOR-DOR ag-2 inactive | HTR5A ag confirm inactive
CSc1ccc(NC(=O)C2(C)CCN2C(=O)Cc2ccc(C(C)(C)C)cc2)cc1 (stereo not drawn)	none (no result: HTR5A inv ag, MOR-DOR ag-1, HTR5A ag ctr, OPRM1-OPRD1 inv)
COc1cc(OC)cc(-c2nc3ccccc3c(=O)n2OC(=O)c2ccccc2C)c1	HTR5A ag ctr 21.8 | MOR-DOR ag-2 inactive | HTR5A ag confirm inactive
Cc1ccc(C(=O)Nc2nnc(COCCO)s2)cc1	none (no result: HTR5A inv ag, MOR-DOR ag-1, HTR5A ag ctr, OPRM1-OPRD1 inv)
Cc1ccccc1OCc1n(CC(=O)OC2CC(C)CCC2C(C)C)c2ccccc2[n+]1C (stereo not drawn)	HTR5A ag ctr 18.3 | MOR-DOR ag-2 inactive | HTR5A ag confirm inactive
OCCNc1cnc2ccccc2n1	none
COc1ccc(CN2C(=O)c3cccc4cccc(c34)C2c2nc3ccccc3[nH]2)cc1 (stereo not drawn)	none (no result: HTR5A inv ag, MOR-DOR ag-1, HTR5A ag ctr, OPRM1-OPRD1 inv)
COc1ccc2[nH]cc(CCNS(=O)(=O)Cc3ccccc3)c2c1	HTR5A ag ctr 22.4 | MOR-DOR ag-2 inactive | HTR5A ag confirm inactive
CCOC(=O)C(=CNc1cc(OC)ccc1-n1cccc1)C(=O)OCC	HTR5A ag ctr 16.5 | MOR-DOR ag-2 inactive | HTR5A ag confirm inactive
CCn1c(N2CCN(C(=O)C34CC5CC(CC(C5)C3)C4)CC2)nc2ccccc21	HTR5A ag ctr 31 | MOR-DOR ag-2 159 | HTR5A ag confirm inactive
COc1cccc(NC(=O)c2cc(-c3ccncc3)nc3c(C)cc(C)cc23)c1	HTR5A ag ctr 16.4 | MOR-DOR ag-2 inactive | HTR5A ag confirm inactive
CN(C)C(=O)c1ccc(NC(=O)COc2cccc3c2OC(C)(C)C3)cc1	HTR5A ag ctr 28.3 | MOR-DOR ag-2 inactive | HTR5A ag confirm 37.6
COc1ccc(N2C(=O)CCC(C(=O)O)C2c2ccc(F)cc2)cc1 (stereo not drawn)	HTR5A ag ctr 16.5 | MOR-DOR ag-2 inactive | HTR5A ag confirm inactive
CCOc1ccccc1NC(=S)N(CCOC)C1CCN(C(C)=O)CC1	HTR5A ag ctr 14.7 | MOR-DOR ag-2 inactive | HTR5A ag confirm inactive
c1ccc(CCNC2=NCCCS2)cc1	HTR5A ag ctr 19.7 | MOR-DOR ag-2 inactive | HTR5A ag confirm inactive
C=CCNC(=O)c1onc(CSc2ccc(F)cc2)c1C(=O)O	none
O=C(COc1ccc(-c2ccccc2)cc1)N/N=C/c1cc(O)ccc1Br	HTR5A ag ctr 21.6 | MOR-DOR ag-2 254.9 | HTR5A ag confirm inactive
O=C(CNc1ccc(F)cc1)N/N=C1\CCCc2ccccc21	HTR5A ag ctr 15.9 | MOR-DOR ag-2 inactive | HTR5A ag confirm 17.1
Cc1cc(C)c(S(=O)(=O)NCCc2cc3ccc(C)c(C)c3[nH]c2=O)c(C)c1	HTR5A ag ctr 16.8 | MOR-DOR ag-2 inactive | HTR5A ag confirm inactive
COc1ccc(N(Cc2ccccc2)S(=O)(=O)c2cccc(C(=O)Nc3ccccn3)c2)cc1	HTR5A ag ctr 18.8 | MOR-DOR ag-2 inactive | HTR5A ag confirm inactive
COCCNC(=O)C[C@H]1C[C@H]2c3cc(NS(=O)(=O)c4ccc(F)cc4)ccc3O[C@H]2[C@H](CO)O1	none (no result: HTR5A inv ag, MOR-DOR ag-1, HTR5A ag ctr, OPRM1-OPRD1 inv)
O=C(NCc1ccccc1)C(C1CC1)n1c(Cc2cc(F)cc(F)c2)nc2ccccc21 (stereo not drawn)	none (no result: HTR5A inv ag, MOR-DOR ag-1, HTR5A ag ctr, OPRM1-OPRD1 inv)
Cc1ccc(NC(=O)c2cc(C)nc3ccccc23)cc1	none
COc1ccc(N2CCN(CCNC(=O)Nc3ccc(C)c(Cl)c3)CC2)cc1	none
CCc1nc2ccc(C(=O)NCCC(C)C)cn2c1N(CC)CCOC	none (no result: HTR5A inv ag, MOR-DOR ag-1, HTR5A ag ctr, OPRM1-OPRD1 inv)
Cc1c(C(=O)c2no[n+]([O-])c2C(=O)c2cnn(C)c2C)cnn1C	HTR5A ag ctr 25.7 | MOR-DOR ag-2 inactive | HTR5A ag confirm inactive

Screens: PubChem, The Scripps Research Institute Molecular Screening Center
